# Measurements reported in PubChem BioAssay (NCATS).
# Where “and” joins values, the source holds several entries; their conditions need not be identical. Equal entries are not always repeated. Records with an inconclusive call do not appear. Entries that show only a call come without a potency. Calls of active or inactive are those of the source. Unless noted, calls come from the whole dose curve.
# Tests used:
# [1] = target: Glucocorticoid receptor (Homo sapiens) (UniProt P04150); experiment: qHTS assay for small molecule antagonists of glucocorticoid receptor signaling (AID 588533; active = well fitted inhibition curve with a large enough effect in the signal ratio, with a control signal flat, not every such curve was filed as active; the % refers to the signal ratio;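 note: cells stimulated with 2 nM dexamethasone as agonist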)
# Sequence of Glucocorticoid receptor (Homo sapiens) (P04150 whole entry, looked up): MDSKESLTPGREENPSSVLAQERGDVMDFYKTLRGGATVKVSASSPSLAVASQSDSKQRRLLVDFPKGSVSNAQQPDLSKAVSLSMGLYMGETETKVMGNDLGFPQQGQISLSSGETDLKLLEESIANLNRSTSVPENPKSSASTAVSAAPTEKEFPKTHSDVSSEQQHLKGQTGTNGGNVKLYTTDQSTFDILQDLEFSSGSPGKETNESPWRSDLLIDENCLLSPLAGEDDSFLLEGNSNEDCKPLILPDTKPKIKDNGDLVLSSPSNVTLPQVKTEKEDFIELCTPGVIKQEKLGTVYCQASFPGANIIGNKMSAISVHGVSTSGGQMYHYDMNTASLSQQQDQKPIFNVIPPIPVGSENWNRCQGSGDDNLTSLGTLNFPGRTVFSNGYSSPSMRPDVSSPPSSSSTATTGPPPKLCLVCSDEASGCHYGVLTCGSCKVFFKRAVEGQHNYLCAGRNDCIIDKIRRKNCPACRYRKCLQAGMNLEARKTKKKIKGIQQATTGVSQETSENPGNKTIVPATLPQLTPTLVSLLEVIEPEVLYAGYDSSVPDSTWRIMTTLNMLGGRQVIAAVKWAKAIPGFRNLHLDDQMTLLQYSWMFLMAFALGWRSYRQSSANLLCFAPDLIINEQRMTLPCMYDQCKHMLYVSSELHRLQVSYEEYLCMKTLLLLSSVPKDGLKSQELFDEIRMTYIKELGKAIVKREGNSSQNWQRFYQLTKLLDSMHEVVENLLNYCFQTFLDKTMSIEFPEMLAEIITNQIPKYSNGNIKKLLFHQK
# In short: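 Antagonist-mode qHTS: compound titrations added to GRE-bla HeLa cells, then dexamethasone 2 nM final; 18 h, 37 C. CCF4 FRET fluorescence normalized to dexamethasone and DMSO; IC50 from Hill fit.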
# [2] = qHTS assay for small molecule antagonists of peroxisome proliferator-activated receptor delta signaling (AID 588535; active = well fitted inhibition curve with a large enough effect in the signal ratio, with a control signal flat, not every such curve was filed as active; the % refers to the signal ratio;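 for max response: cells co-treated with a PPAR-delta agonist as stimulator during compound exposure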); settings: HEK293T PPARd-UAS-bla, beta-lactamase FRET ratio, 18 h; 460 nm channel
# In short: (§1)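 Antagonist-mode qHTS using GeneBLAzer PPAR-delta-UAS-bla HEK293T cells; compound exposure 18 hrs at 37 C over a titration. Ratiometric CCF4 fluorescence at 460/530 nm; concentration-response points fitted to the Hill equation.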
# [3] = target: Peroxisome proliferator-activated receptor delta (Homo sapiens) (UniProt Q03181); experiment: as above
# Sequence of Peroxisome proliferator-activated receptor delta (Homo sapiens) (Q03181 whole entry, looked up): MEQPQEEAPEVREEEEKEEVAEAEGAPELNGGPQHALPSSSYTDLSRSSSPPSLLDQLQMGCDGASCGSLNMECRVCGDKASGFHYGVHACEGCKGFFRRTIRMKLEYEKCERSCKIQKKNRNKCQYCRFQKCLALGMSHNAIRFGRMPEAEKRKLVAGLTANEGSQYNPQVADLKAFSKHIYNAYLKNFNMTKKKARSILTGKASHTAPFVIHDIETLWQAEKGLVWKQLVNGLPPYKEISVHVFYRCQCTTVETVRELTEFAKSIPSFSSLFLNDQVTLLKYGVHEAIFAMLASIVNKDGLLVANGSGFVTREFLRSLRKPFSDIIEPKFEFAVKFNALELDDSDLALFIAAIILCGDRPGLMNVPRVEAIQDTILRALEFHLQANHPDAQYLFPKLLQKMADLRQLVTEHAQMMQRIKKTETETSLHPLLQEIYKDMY
# In short: as §1
# [4] = target: Peroxisome proliferator-activated receptor gamma (Homo sapiens) (UniProt P37231); experiment: qHTS assay for small molecule agonists of peroxisome proliferator-activated receptor gamma signaling (AID 588536; active = well fitted curve in the direction sought with a large enough effect in the signal ratio, with a control signal flat, not every such curve was filed as active; the % refers to the signal ratio)
# Sequence of Peroxisome proliferator-activated receptor gamma (Homo sapiens) (P37231 whole entry, looked up): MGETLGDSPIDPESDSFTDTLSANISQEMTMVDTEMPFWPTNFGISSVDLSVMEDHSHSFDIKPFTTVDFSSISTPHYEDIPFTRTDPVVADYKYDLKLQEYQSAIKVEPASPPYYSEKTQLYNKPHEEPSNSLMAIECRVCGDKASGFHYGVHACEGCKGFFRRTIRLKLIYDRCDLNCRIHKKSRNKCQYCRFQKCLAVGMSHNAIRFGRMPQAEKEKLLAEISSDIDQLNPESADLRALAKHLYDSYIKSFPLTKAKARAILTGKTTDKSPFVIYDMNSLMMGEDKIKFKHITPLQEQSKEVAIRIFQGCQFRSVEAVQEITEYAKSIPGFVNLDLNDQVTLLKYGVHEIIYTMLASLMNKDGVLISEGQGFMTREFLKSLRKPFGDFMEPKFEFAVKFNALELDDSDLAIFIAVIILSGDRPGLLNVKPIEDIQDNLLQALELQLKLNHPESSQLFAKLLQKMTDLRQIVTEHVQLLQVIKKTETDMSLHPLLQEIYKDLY
# In short: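 Cells were plated and held 6–6.5 h at 37 C, then compounds were added as a titration series. After a further 16 h, CCF4 dye was loaded for 2 h at room temperature and emission at 460/530 nm recorded.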
# [5] = qHTS assay for small molecule agonists of retinoid X receptor alpha signaling (AID 588544); settings: HEK293T RXRa-UAS-bla, beta-lactamase reporter, 18 h; 530 nm emission
# [6] = target: Retinoic acid receptor RXR-alpha (Homo sapiens) (UniProt P19793); experiment: as above
# Sequence of Retinoic acid receptor RXR-alpha (Homo sapiens) (P19793 whole entry, looked up): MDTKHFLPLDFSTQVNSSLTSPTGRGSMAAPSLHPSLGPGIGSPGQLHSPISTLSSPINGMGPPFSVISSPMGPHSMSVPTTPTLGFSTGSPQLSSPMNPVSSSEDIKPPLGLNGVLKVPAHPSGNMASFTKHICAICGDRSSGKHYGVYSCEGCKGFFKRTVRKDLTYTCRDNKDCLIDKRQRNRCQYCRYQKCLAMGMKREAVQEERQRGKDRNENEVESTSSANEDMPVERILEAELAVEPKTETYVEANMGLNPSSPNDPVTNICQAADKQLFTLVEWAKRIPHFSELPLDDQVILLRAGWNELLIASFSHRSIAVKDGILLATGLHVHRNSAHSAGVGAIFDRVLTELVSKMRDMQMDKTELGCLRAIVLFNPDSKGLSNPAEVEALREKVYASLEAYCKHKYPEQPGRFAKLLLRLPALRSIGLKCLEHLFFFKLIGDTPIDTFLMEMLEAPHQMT
# [7] = target: Thyroid hormone receptor beta (Homo sapiens) (UniProt P10828); experiment: qHTS assay for small molecule agonists of thyroid hormone receptor beta signaling (AID 588545)
# Sequence of Thyroid hormone receptor beta (Homo sapiens) (P10828 whole entry, looked up): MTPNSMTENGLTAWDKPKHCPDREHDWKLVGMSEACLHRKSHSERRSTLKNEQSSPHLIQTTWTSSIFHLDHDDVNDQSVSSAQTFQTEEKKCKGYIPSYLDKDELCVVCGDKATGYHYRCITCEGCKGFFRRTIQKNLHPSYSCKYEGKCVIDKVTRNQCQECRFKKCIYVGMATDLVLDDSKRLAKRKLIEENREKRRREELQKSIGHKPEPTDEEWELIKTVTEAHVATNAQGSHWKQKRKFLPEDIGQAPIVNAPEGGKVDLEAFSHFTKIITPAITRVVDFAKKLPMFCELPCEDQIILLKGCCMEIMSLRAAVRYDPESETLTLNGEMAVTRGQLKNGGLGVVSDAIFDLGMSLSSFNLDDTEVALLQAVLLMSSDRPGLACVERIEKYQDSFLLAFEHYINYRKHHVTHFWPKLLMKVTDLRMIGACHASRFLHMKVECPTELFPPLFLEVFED
# In short: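 HEK 293 TR-UAS-bla; agonist mode; 18 hrs, 37 C; CCF4, ex 405/em 460 and 530 nm; norm. T3 10 nM = 100%, DMSO = 0%; Hill fit → EC50, efficacy.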
# [8] = qHTS assay for small molecule antagonists of retinoid X receptor alpha signaling (AID 588546; active = well fitted inhibition curve with a large enough effect in the signal ratio, with a control signal flat, not every such curve was filed as active; the % refers to the signal ratio;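 note: cells stimulated with 9-cis-retinoic acid as agonist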); settings: HEK293T RXRa-UAS-bla, beta-lactamase ratio, antagonist mode; measured here: W530 green channel, cytotoxicity proxy
# In short: (§2)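 Beta-lactamase reporter inhibition, read as CCF4 fluorescence ratio (ex 405, em 460/530 nm) after 2 h at RT. HEK293T UAS-bla cells, 2500/well, were stimulated with 9-cis-RA at 500 or 100 nM final alongside test compound for 18 h at 37 C.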
# [9] = target: Retinoic acid receptor RXR-alpha (Homo sapiens) (UniProt P19793); experiment: as above; settings: HEK293T RXRa-UAS-bla, beta-lactamase ratio, antagonist mode
# In short: as §2
# [10] = target: Thyroid hormone receptor beta (Homo sapiens) (UniProt P10828); experiment: qHTS assay for small molecule antagonists of thyroid hormone receptor beta signaling (AID 588547; active = well fitted inhibition curve with a large enough effect in the signal ratio, with a control signal flat, not every such curve was filed as active; the % refers to the signal ratio;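 note: cells stimulated with 0.4 nM T3 agonist during compound exposure; series mostly up to about 77 µM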); settings: TR-UAS-bla HEK293, beta-lactamase ratio, antagonist mode, 18 h
# In short: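 Inhibition of T3-driven (0.4nM final) beta-lactamase reporter activity was measured over 0.59 nM to 92 uM compound after 18 h at 37 C. The cells were GripTite HEK293 TR-UAS-bla in charcoal/dextran-stripped serum, with CCF4 ratio read-out and IC50 from Hill fits.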
# [11] = target: Voltage-gated inwardly rectifying potassium channel KCNH2 (Homo sapiens) (UniProt Q12809); experiment: qHTS Assay for Small Molecule Inhibitors of the Human hERG Channel Activity (AID 588834; active = well fitted inhibition curve with a large enough effect;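 note: top concentration of the series differs between compounds; lower thallium flux fluorescence means stronger hERG block; nearly all actives have a fitted effect of over 50% in size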)
# Sequence of Voltage-gated inwardly rectifying potassium channel KCNH2 (Homo sapiens) (Q12809 whole entry, looked up): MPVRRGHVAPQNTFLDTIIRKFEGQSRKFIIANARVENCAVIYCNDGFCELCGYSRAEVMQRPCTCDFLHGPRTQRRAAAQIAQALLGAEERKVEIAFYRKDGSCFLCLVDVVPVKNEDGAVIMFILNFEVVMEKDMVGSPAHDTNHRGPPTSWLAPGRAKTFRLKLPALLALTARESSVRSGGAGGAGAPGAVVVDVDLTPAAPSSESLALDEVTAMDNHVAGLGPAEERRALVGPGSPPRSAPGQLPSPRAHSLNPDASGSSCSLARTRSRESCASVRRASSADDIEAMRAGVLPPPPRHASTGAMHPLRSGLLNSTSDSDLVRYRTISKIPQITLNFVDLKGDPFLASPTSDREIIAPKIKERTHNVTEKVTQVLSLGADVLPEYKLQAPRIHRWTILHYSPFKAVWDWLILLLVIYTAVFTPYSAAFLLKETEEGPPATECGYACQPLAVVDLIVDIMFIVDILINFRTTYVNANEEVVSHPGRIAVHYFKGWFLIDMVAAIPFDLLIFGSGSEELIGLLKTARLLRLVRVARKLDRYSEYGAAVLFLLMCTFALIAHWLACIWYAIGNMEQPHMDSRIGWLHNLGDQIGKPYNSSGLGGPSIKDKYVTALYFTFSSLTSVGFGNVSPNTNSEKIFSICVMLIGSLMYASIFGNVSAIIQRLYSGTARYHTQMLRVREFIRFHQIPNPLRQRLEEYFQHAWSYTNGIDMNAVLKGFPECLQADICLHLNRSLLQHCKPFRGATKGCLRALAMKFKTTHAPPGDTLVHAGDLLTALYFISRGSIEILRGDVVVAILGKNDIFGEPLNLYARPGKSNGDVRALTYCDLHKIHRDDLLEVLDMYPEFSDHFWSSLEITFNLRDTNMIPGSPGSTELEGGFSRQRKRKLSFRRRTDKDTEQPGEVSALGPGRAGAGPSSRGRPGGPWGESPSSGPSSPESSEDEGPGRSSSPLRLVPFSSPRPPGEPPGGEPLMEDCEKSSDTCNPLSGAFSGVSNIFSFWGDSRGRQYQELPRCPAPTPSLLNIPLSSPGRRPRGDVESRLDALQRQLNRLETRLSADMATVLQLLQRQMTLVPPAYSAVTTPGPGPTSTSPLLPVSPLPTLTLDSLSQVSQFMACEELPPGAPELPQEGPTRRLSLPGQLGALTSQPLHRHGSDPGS
# In short: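 Thallium-flux (FluxOR) read-out on FDSS: fluorescence read 10 s before and 2 min after stimulation buffer. hERG-BacMam-transduced U2OS cells, compound exposure about 10 min. AC50 by standard Hill equation.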
# [12] = qHTS assay for small molecule activators of the p53 signaling pathway (AID 651743; active = well fitted activation curve with a large enough effect in the signal ratio, not every such curve was filed as active; the % refers to the signal ratio; note: series mostly up to about 92 µM); settings: HCT-116 p53RE-bla, beta-lactamase FRET ratio, 16 h; stronger effect = higher value
# In short: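 A beta-lactamase reporter under p53 response element control, stably carried by HCT-116 cells, reported pathway activation. Test compounds were applied for 16 hours at 37 C, and fluorescence was measured 2 hours after adding the B/G FRET substrate.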
# [13] = qHTS assay for small molecule activators of the nuclear factor-kappa B (NF-kB) signaling pathway (AID 651749; active = well fitted activation curve with a large enough effect in the signal ratio; the % refers to the signal ratio; note: series mostly up to about 77 µM); settings: NF-kB-bla ME-180 cells, beta-lactamase FRET ratio, 16 h; stronger effect = higher value
# In short: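 FRET-based beta-lactamase detection in ME-180 cells reports NF-kB response-element-driven transcription following overnight (16 hr) compound treatment.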
# [14] = qHTS assay for small molecule disruptors of the mitochondrial membrane potential - 1 hr assay (AID 651754); note: nearly all actives have a fitted effect of over 35% in size
# In short: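 Read-out: dye fluorescence at 490 nm ex/535 nm em (monomers) and 540 nm ex/590 nm em (aggregates) in HepG2 cells. Compound exposure 1 hr at 37C, followed by 30 min dye loading.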
# [15] = target: Peroxisome proliferator-activated receptor gamma (Homo sapiens) (UniProt P37231); experiment: qHTS assay for small molecule antagonists of peroxisome proliferator-activated receptor gamma signaling (AID 588537; active = well fitted inhibition curve with a large enough effect in the signal ratio, with a control signal flat, not every such curve was filed as active; the % refers to the signal ratio;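 note: reporter cells co-stimulated with 50 nM rosiglitazone agonist during compound treatment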)
# In short: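 Cell-based beta-lactamase assay; GW9662 served as the antagonist control. Stimulation used rosiglitazone, final 50 nM, 16 h, 37 C.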
# [16] = qHTS assay for small molecule agonists of the antioxidant response element (ARE) signaling pathway (AID 651741; active = well fitted activation curve with a large enough effect in the signal ratio; the % refers to the signal ratio)
# In short: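 Agonist activity is measured as ARE-driven beta-lactamase expression in a stable HepG2 reporter line, using 16 h compound treatment at 37 C and a FRET substrate fluorescence readout after 2 h.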
# [17] = target: Vitamin D3 receptor (Homo sapiens) (UniProt P11473); experiment: qHTS assay for small molecule antagonists of vitamin D receptor signaling (AID 588541);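 note: receptor activated by calcitriol during compound treatment; series mostly up to about 77 µM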
# Sequence of Vitamin D3 receptor (Homo sapiens) (P11473 whole entry, looked up): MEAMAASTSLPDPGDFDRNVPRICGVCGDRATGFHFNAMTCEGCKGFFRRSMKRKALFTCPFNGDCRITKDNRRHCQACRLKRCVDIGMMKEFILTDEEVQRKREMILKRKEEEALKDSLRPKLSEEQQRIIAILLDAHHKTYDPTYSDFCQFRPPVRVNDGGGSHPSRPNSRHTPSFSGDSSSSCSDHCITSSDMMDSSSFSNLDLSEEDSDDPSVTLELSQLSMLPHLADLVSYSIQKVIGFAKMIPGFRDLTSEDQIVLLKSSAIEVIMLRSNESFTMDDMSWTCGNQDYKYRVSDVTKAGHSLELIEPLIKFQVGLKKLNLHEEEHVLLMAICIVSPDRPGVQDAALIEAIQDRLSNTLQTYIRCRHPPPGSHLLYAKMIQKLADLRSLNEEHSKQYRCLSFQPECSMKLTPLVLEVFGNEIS
# In short: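 Antagonist-mode beta-lactamase reporter assay: HEK293T VDR-UAS-bla cells were exposed to titrated compound alongside 1-alpha,25-dihydroxyvitamin D3 at 3 nM final for 16 h. Values were normalized to the 50 nM agonist control and DMSO basal, with IC50 and efficacy from Hill equation fits.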
# [18] = target: Vitamin D3 receptor (Homo sapiens) (UniProt P11473); experiment: qHTS assay for small molecule agonists of vitamin D receptor signaling (AID 588543)
# In short: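 β-lactamase reporter, VDR-UAS-bla HEK293T, agonist mode. Cells plated 5 h at 37 °C, compound titration 16 h at 37 °C, CCF4 dye 2 h RT, ratio 460/530 nm. Hill fit → EC50, efficacy vs 50 nM 1α,25-(OH)2D3.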
# [19] = target: Glucocorticoid receptor (Homo sapiens) (UniProt P04150); experiment: qHTS assay for small molecule agonists of glucocorticoid receptor signaling (AID 588532; active = well fitted curve in the direction sought with a large enough effect in the signal ratio, with a control signal flat; the % refers to the signal ratio); settings: HeLa MMTV-bla, beta-lactamase ratio, agonist, 18 h; stronger effect = higher value; percent of dexamethasone control, DMSO zero
# In short: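 Quantitative HTS using CellSensor MMTV-bla HeLa cells in charcoal/dextran-treated serum; compounds tested up to 92 uM. After 18 h at 37 C, CCF4 dye reported reporter induction.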
SMILES,outcome [1],max response [2],Potency [3],outcome [4],max response [5],outcome [6],outcome [7],max response [8],max response [9],activity change % (negative = inhibition) [10],Potency [11],activation [12],activation [13],Potency [14],outcome [15],Potency [16],outcome [17],outcome [18],activation [19]
c1ccc2n[nH]nc2c1,inactive,-32.1%,inactive,inactive,-15.8%,inactive,inactive,-16.6%,-7.97% (inactive),-7.43% (inactive),inactive,-4.32% (inactive),1% (inactive),inactive,–,–,–,–,–
Nc1ccccc1[N+](=O)[O-],inactive,35.9%,inactive,inactive,-4.62%,inactive,–,1.56%,-0.391% (inactive),-6.45% (inactive),inactive,-3.02% (inactive),0.892% (inactive),inactive,inactive,inactive,–,–,–
CC(=O)Nc1ccc(C)cc1,inactive,-10.7%,inactive,inactive,-6.19%,inactive,inactive,-3.72%,5.73% (inactive),8.42% (inactive),inactive,-3.2% (inactive),1.33% (inactive),inactive,–,inactive,inactive,inactive,–
O=C(Cl)c1c(Cl)cccc1Cl,inactive,-5.79%,inactive,inactive,-8.14%,inactive,inactive,-4.7%,4.97% (inactive),-15.6% (inactive),inactive,–,–,inactive,–,inactive,inactive,inactive,–
CCN(C(=O)N(CC)c1ccccc1)c1ccccc1,–,–,–,inactive,6.15%,inactive,inactive,-7.14%,0.622% (inactive),1.82% (inactive),inactive,–,–,–,–,inactive,–,–,-1.59% (inactive)
CC1(N)CCC(C(C)(C)N)CC1 (stereo unspecified),–,–,–,inactive,-6.34%,inactive,inactive,4.37%,0.335% (inactive),-1.11% (inactive),inactive,0.302% (inactive),-1.08% (inactive),inactive,–,inactive,inactive,–,7.57% (inactive)
CC(=O)c1ccc([N+](=O)[O-])cc1,inactive,10.4%,inactive,inactive,-7.91%,inactive,inactive,4.7%,–,-0.995% (inactive),inactive,–,0.321% (inactive),inactive,–,–,inactive,inactive,–
Cc1ccc(Br)cc1,inactive,4.44%,inactive,inactive,5.91%,inactive,inactive,1.18%,–,-9.28% (inactive),inactive,–,–,inactive,inactive,inactive,inactive,–,–
Nc1c(Cl)cc(Cl)cc1Cl,inactive,1.78%,inactive,inactive,-8.9%,inactive,inactive,1.94%,4.53% (inactive),14.8% (inactive),inactive,-0.29% (inactive),–,inactive,inactive,inactive,inactive,inactive,–
O=C(O)c1cccc([N+](=O)[O-])c1,inactive,27.4% and 43.1%,inactive,inactive,-11.3% and -11.9%,inactive,inactive,-5.28% and -12.1%,-4.13% (inactive) and 8.19% (inactive),3.98% (inactive) and -3.17% (inactive),inactive,-1.71% (inactive) and -6.43% (inactive),-1.01% (inactive) and -3.15% (inactive),inactive,inactive,inactive,–,–,–
CC(C)C=O,inactive,-3.06%,inactive,inactive,3.23%,inactive,inactive,-14.5%,8.49% (inactive),-10% (inactive),inactive,0.787% (inactive),-1.3% (inactive),inactive,–,inactive,inactive,–,–
C=C(C)C(=O)OC,inactive,-44.8%,inactive,inactive,-17.1%,inactive,inactive,-11.6%,-3.12% (inactive),-1.4% (inactive),inactive,-0.845% (inactive),-2.84% (inactive),inactive,inactive,inactive,–,–,–
C=C(C)C(=O)OCC(C)O (stereo unspecified),–,24.5%,inactive,–,-4.4%,inactive,inactive,-2%,5.46% (inactive),11.2% (inactive),inactive,–,–,inactive,–,inactive,inactive,–,-4.2% (inactive)
